Compound activity (PubChem)
D1 PAM = enhances dopamine response at the human D1 receptor; potentiation, % at 10 µM; HEK293 TREx D1 cells, calcium flux, dopamine EC20 potentiation; 0.036% of 360,000 active; in the data active = potentiation above about 30%; also: 0% is about no effect
Target sequence (P21728 whole entry, looked up): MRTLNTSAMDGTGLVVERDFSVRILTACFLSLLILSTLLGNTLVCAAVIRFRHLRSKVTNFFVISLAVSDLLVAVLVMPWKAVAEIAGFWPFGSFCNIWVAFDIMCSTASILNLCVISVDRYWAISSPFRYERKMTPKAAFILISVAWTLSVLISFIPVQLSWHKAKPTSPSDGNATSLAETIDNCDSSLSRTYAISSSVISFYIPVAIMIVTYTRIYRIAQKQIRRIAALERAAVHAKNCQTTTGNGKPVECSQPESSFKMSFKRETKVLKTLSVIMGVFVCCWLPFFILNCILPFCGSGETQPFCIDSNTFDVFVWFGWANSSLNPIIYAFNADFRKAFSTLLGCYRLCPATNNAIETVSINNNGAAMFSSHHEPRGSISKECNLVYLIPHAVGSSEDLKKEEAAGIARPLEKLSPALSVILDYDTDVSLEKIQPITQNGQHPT
D1 antag = blocks dopamine activation of the human D1 receptor | P21728 | HEK293 TREx D1 cells, calcium flux, dopamine EC80; hits give low values | activity change, negative = inhibition, % at 10 µM | 3.2% of 360,000 active | AID 504652; in the data active = activity change below about -30%; also: % is scaled to controls: 0 for no effect and ±100 for the full control effect
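Using tetracycline-induced force-coupled D1 Hek293 cells and a calcium dye, signals were followed for 180 s after compound, then for 180 s after EC80 dopamine, to detect inhibitors.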
GRP78 ERSR act = inducers of ER stress response in human glioma cells | U87-MG GRP78 promoter luciferase reporter, 16 h | Potency, µM, for inactives: top-dose activation, actives largely listed as activators | 0.02% of 420,000 active; active = well fitted activation curve with a large enough effect; also: potency is read from the fitted curve at half-maximal effect; series mostly up to about 76 µM; % of control where 0% means no effect; nearly all actives have a fitted effect of over 35% in size
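ERSR induction read as luciferase luminescence (Bright-Glo, 10 min at room temperature) in stably transfected human U87-MG glioma cells exposed to compounds for 16 h, using GRP78 as sensor.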
TRHR ag = activates the human TRH receptor; P34981; TRHR cells, calcium flux fluo-8, FDSS agonist mode; activation, % at 2 µM; 0.18% of 360,000 active; AID 493084; also: 0% is about no effect
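In this calcium-flux screen, cells bearing human TRHR are dye-loaded with fluo-8, baselined for 10 cycles, then exposed to library compounds; positive kinetic calcium responses during the agonist phase mark hits, with TRH as control.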
TRHR enhancer = TRH receptor (human) allosteric enhancement | TRHR cells, fluo-8 calcium fluorescence, EC20 TRH enhancement | enhancement, % at 2 µM | 0.66% of 360,000 active | AID 493056; in the data active = enhancement above about 30%; also: 0% is about no effect
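TRHR-expressing cells loaded with fluo-8 calcium dye were read kinetically (ex 480/em 530) during compound addition, then stimulated with an EC20 of TRH (10 nM final). Enhancement of the Gq-mediated intracellular calcium response was scored.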
D1 ag = human D1 receptor agonism | P21728 | HEK293 T-REx D1 cells, calcium flux, agonist mode | activation, % at 2 µM | 1% of 360,000 active | AID 504660; also: 0% is about no effect
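Agonism was scored from calcium flux recorded over 180 s (1 read/s) after pintool compound addition, following a 10-cycle baseline. Cells were inducible force-coupled HEK293 TREx D1, plated overnight at 30 C and loaded with no-wash calcium dye.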
* marks the source's active call; other numbers are inactive results. Shown are actives, neighbours in structure and some others; about 4% of the full set was active somewhere. Rule as the data show it, unless noted: active = activation above about 30%; inactive = the rest.

How did O=C(NNC(=O)c1ccccc1C(F)(F)F)c1csc(N2CCOCC2)n1 do in these assays?
D1 PAM: -15; D1 antag: -51*; GRP78 ERSR act: -2%; TRHR ag: 2; TRHR enhancer: 5; D1 ag: 1

How did Cc1ccc(C(=O)N2CCCC(CCC(=O)N3CCN(c4ccccn4)CC3)C2)cc1C (configuration not stated) do in these assays?
D1 PAM: -5; D1 antag: -39*; GRP78 ERSR act: 2%; TRHR ag: -1; TRHR enhancer: -5; D1 ag: 7

Results for Cc1ccc(COc2ccc3c(c2)OCO3)cc1 ?
D1 PAM: -8; D1 antag: -11; GRP78 ERSR act: 5%; TRHR ag: 0; TRHR enhancer: 8; D1 ag: 4

Results for COC(=O)C/C=C\[C@@H](C)[C@@H](/C=N\OC[C@@H](C)[C@H](OCc1ccccc1)C(C)C)NS(=O)(=O)c1ccc(C)cc1 ?
GRP78 ERSR act: -3%

How did O=C(OCc1csc(-c2ccccc2)n1)C1=NN(c2ccccc2)C(=O)CC1 do in these assays?
D1 PAM: -10; D1 antag: -36*; GRP78 ERSR act: 0%; TRHR ag: 0; TRHR enhancer: 0; D1 ag: 0

What do the screens show for `NS(=O)(=O)c1ccc(NC(=O)C(Sc2ccccc2)c2ccccc2)cc1` (configuration not stated)?
D1 PAM: 0; D1 antag: -33*; GRP78 ERSR act: -3%; TRHR ag: 1; TRHR enhancer: -3; D1 ag: 4

Results for Cc1ccc(Cl)cc1NC(=O)C1CCCN(S(=O)(=O)c2cccc3cccnc23)C1 (configuration not stated) ?
D1 PAM: -1; D1 antag: -6; GRP78 ERSR act: 0%; TRHR ag: -2; TRHR enhancer: -7; D1 ag: 2

Results for COc1ccc(CNC(=O)C2CCN(C(=O)c3ccc(-c4ccccc4)cc3)CC2)cc1 ?
D1 PAM: 1; D1 antag: -5; GRP78 ERSR act: 3%; TRHR ag: -1; TRHR enhancer: 13; D1 ag: 2

Results for CC(C)CSc1oc(-c2ccco2)nc1S(=O)(=O)c1ccc(Br)cc1 ?
D1 PAM: 1; D1 antag: 4; GRP78 ERSR act: -3%; TRHR ag: 1; TRHR enhancer: -11; D1 ag: 15

Results for C/C(=N\NC(=O)c1nnn(-c2nonc2N)c1-c1ccc2c(c1)OCO2)c1ccc(C)cc1 ?
D1 PAM: 16; D1 antag: 53; GRP78 ERSR act: -5%; TRHR ag: 2; TRHR enhancer: 19; D1 ag: 104*

How did COC(=O)c1sc(C(C)(C)C)cc1CS(=O)(=O)c1ccc(Cl)cc1 do in these assays?
D1 PAM: -5; D1 antag: -40*; GRP78 ERSR act: -4%; TRHR ag: 0; TRHR enhancer: -3; D1 ag: 2

Results for CCn1cc(CN2CCc3c([nH]c4ccccc34)C2c2cccc(OC)c2)c(C)n1 (configuration not stated) ?
D1 PAM: -3; D1 antag: -35*; GRP78 ERSR act: -3%; TRHR ag: 0; TRHR enhancer: -2; D1 ag: 24

How did COCC1CCN(C(=O)c2cc(COc3ccc(-n4cncn4)cc3)on2)CC1 do in these assays?
D1 PAM: -1; D1 antag: -36*; GRP78 ERSR act: -3%; TRHR ag: -1; TRHR enhancer: -5; D1 ag: 2

What do the screens show for `CC(NCc1ccc(OCc2ccc(Cl)cc2)cc1)C(O)c1ccccc1` (configuration not stated)?
D1 PAM: -5; D1 antag: -5; GRP78 ERSR act: -13%; TRHR ag: 1; TRHR enhancer: 5; D1 ag: 38*

Results for CCCCNC(=O)c1ccc2c(OCC)n(CCCC)nc2c1 ?
D1 PAM: -3; D1 antag: -1; GRP78 ERSR act: -3%; TRHR ag: -1; TRHR enhancer: -4; D1 ag: 0

Results for CN(CC(=O)NCc1ccccc1)Cc1ccc(Cl)cc1 ?
D1 PAM: -1; D1 antag: 3; GRP78 ERSR act: 4%; TRHR ag: -1; TRHR enhancer: 33*; D1 ag: 0

Results for Oc1cc2cc(-c3csc(-c4ccc(F)cc4)n3)cc3c2n1CCC3 ?
GRP78 ERSR act: 1%

How did O=C(c1ccccc1Cl)N(C(=O)c1ccccc1Cl)c1nccc(-c2cccs2)n1 do in these assays?
D1 PAM: 4; D1 antag: -5; GRP78 ERSR act: -8%; TRHR ag: 0; TRHR enhancer: 11; D1 ag: 2

How did C=CCn1c(SCC(=O)N2CCCCC2)nc(O)cc1=O do in these assays?
D1 PAM: 0; D1 antag: -63*; GRP78 ERSR act: -3%; TRHR ag: 1; TRHR enhancer: -2; D1 ag: 1

What do the screens show for `CCc1ccc(C(=O)CC2(O)C(=O)N(Cc3ccc(C)cc3)c3ccccc32)cc1` (configuration not stated)?
D1 PAM: 2; D1 antag: -4; GRP78 ERSR act: 1%; TRHR ag: 0; TRHR enhancer: -7; D1 ag: -1

What do the screens show for `CCCNC(=O)C/C(C)=N/NC(=O)COc1ccc(C)cc1Br`?
D1 PAM: 3; D1 antag: -7; GRP78 ERSR act: -1%; TRHR ag: 0; TRHR enhancer: 20; D1 ag: 20

What do the screens show for `Cc1ccc(NC(=O)CCCOc2ccccc2)cc1S(=O)(=O)N1CCOCC1`?
D1 PAM: -14; D1 antag: -53*; GRP78 ERSR act: -1%; TRHR ag: 0; TRHR enhancer: 0; D1 ag: 2

How did O=C(c1cc2ccccc2oc1=O)N1CCCC1 do in these assays?
D1 PAM: -1; D1 antag: -7; GRP78 ERSR act: -3%; TRHR ag: 1; TRHR enhancer: 2; D1 ag: 1

How did Cc1nn(C)cc1CN1CCOc2ccc(CN3CCC(Oc4cccnc4)CC3)cc2C1 do in these assays?
GRP78 ERSR act: 1%

What do the screens show for `Cc1cccc(NC(=O)C2COc3ccccc3O2)c1` (configuration not stated)?
D1 PAM: 5; D1 antag: -32*; GRP78 ERSR act: 6%; TRHR ag: -1; TRHR enhancer: 3; D1 ag: 3
